Compound activity: PubChem, several laboratories
M1 ag: M1 muscarinic receptor agonists, primary screen, CHO-M1 cells, Fluo-4 calcium, agonist mode. B-score at 10 µM. Fluo-4 calcium fluorescence; active compounds read high. hit rate 3% among 64,000. Muscarinic acetylcholine receptor M1;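 active = fluorescence rise, raw or as B-score row- and column-corrected plate score, outside the 99.7% band of its plate's samples, either direction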
M1 antagonist: antagonists of rat M1 muscarinic receptor; B-score at 10 µM; hit rate 3.4% among 64,000; AID 628, 2007; CHO-M1 cells, Fluo-4 calcium, ACh EC80 antagonist mode; active compounds read low; Muscarinic acetylcholine receptor M1 (Rattus norvegicus), P08482;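 active = calcium fluorescence response, raw or row-and-column corrected B-score, differing from the plate sample mean either way at a set confidence level, mostly lower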
A340 absorber: compound light absorbance at 340 nm, profiling panel, artefact control, biochemical, MLSMR library, data from PS, PMK, MK assays; compound absorbance at 340 nm, fold over control; fold change at 10 µM; 65,000 tested, under 10 active; AID 708, 2007;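 active = at 10 µM dose, initial 340 nm absorbance at least 2 fold that of control wells; inactive = change under 2 fold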;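 also: initial absorbance extrapolated from kinetic A340 decline of NADH oxidation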
WNV protease inh: inhibitors of WNV NS2B-NS3 protease, primary screen, biochemical, fluorogenic substrate | Genome polyprotein (West Nile virus), P06935 | fluorogenic substrate Ex360/Em465; active compounds read low | z-score (no concentration beside the values) | hit rate 0.18% among 65,000 | AID 577, 2007; in the data active = z-score below about -3
BAP1 block: inhibitors of BAP1 deubiquitinase, primary screen, biochemical, Ub-AMC fluorescence, kinetic; Ubiquitin carboxyl-terminal hydrolase BAP1 (Homo sapiens), Q92560; recombinant BAP1, Ub-AMC hydrolysis fluorescence kinetic; active compounds read low; calls only at 20 µM; hit rate 0.48% among 72,000; AID 436, 2006;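 active = activity remaining at or below 50% of control, provided the compound also passes the data quality filters; inactive = the rest, including low values that fail the filters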;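 also: 100% = DMSO wells rate and 0% = substrate alone blank rate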
Fluor 339 460: intrinsic fluorescence of library compounds, ex339/em460 – biochemical, MLSMR library, data from DPM-DC assay, artefact control, profiling panel; fluorescence fold increase at 10 µM; compound autofluorescence, ex339/em460 nm, NADH buffer; active compounds read high; 1 = no-compound wells, NADH background; hit rate 5.5% among 65,000; AID 709, 2007;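 active = at 10 µM, mean starting fluorescence two-fold or more over control wells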;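 also: signal is the first read of a kinetic run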
M1 ag confirm: rat M1 muscarinic receptor agonists, confirmation, CHO-M1 cells, Fluo-4 calcium, duplicate retest. shares compounds with M1 ag. Fluo-4 calcium fluorescence, agonist mode; actives lie on both sides. fluorescence change (max-min) at 10 µM. hit rate 19% among 1,700. AID 1488, 2009;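 active = fluorescence change differs from the solvent-only DMSO control mean at a set confidence level in both duplicate runs; inconclusive = differs from solvent-only control mean in just one of two runs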;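 also: an EC20 dose of acetylcholine follows compound addition during the same imaging run; raw fluorescence intensity difference in instrument units with no normalization to controls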
M4 agonist ctr: agonist activity at rat M4 receptor, confirmation, counter-screen for M1 allosteric modulator project, cell-based, agonist mode | shares compounds with M1 ag | CHO M4/Gqi5 cells, Fluo-4 calcium fluorescence; actives lie on both sides | fluorescence change (max-min) at 10 µM | hit rate 9% among 1,700;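 active = fluorescence change differing from the plate's solvent-only control wells at 99.7% confidence in both duplicates, whether higher or lower; inconclusive = differs from solvent controls in only one of two duplicates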
* hit, by the source's call. Most compounds without a hit are left out; they make up all but 9.7% or so of the library.

CC(=O)Nc1nnc(-c2ccc3c(c2)CCCC3)o1 was read as M1 ag -0.18, M1 antagonist -0.39, A340 absorber 1, WNV protease inh -0.07, BAP1 block inactive and Fluor 339 460 0.81.
Cn1c(=O)c2c(nc(SCCN3CCOCC3)n2Cc2ccccc2Cl)n(C)c1=O was read as M1 ag -0.78, M1 antagonist 0.15, A340 absorber 1, WNV protease inh -1.4, BAP1 block inactive and Fluor 339 460 1.1.
CN(C)CCNc1oc(COc2cccc(Cl)c2)nc1C#N was read as M1 ag -0.85, M1 antagonist 0.5, A340 absorber 1, WNV protease inh 0.89, BAP1 block inactive and Fluor 339 460 1.
`O=C(NC1CC1)c1c[nH]c2ccc(S(=O)(=O)Nc3cccc(C(F)(F)F)c3)cc2c1=O` gave M1 ag -1.9*, M1 antagonist 0.46, A340 absorber 1, WNV protease inh 0.23, Fluor 339 460 1.3, M1 ag confirm -11 and M4 agonist ctr inconclusive.
CN(CCCC(=O)Nc1ccncc1)S(=O)(=O)c1ccc(Cl)cc1 was read as M1 ag 4.1*, M1 antagonist -0.21, A340 absorber 0.99, WNV protease inh -0.57, BAP1 block inactive, Fluor 339 460 1, M1 ag confirm 5.1 and M4 agonist ctr -25.
O=C(Nc1nnc(CCN2CCCCC2)s1)C1CCCCC1 was read as M1 ag 2.7*, M1 antagonist -1.7, A340 absorber 0.99, WNV protease inh -0.59, BAP1 block inactive, Fluor 339 460 0.99, M1 ag confirm inconclusive and M4 agonist ctr -76.
For Cc1ccc(-n2nc(-c3cccnc3)cc2C(=O)N2CCOCC2)c(C)c1 the results were M1 ag 20*, M1 antagonist -0.3, A340 absorber 1.1, WNV protease inh -0.96, BAP1 block inactive, Fluor 339 460 1.1, M1 ag confirm inconclusive and M4 agonist ctr -26.
For CCOC(=O)c1c(C)n(C)c2ccc(OCC(O)Cn3nc(C)cc3C)cc12 (stereo not given) the results were M1 ag 2.7*, M1 antagonist -0.36, A340 absorber 1, WNV protease inh 0.58, BAP1 block inactive, Fluor 339 460 1.1, M1 ag confirm inconclusive and M4 agonist ctr -40.
CCN1CCN(C(c2cccs2)C(C)NC(=O)CC(C)C)CC1 (stereo not given) was read as M1 ag -2.7*, M1 antagonist 1.1, A340 absorber 1, WNV protease inh 0.92, BAP1 block inactive, Fluor 339 460 0.99, M1 ag confirm inconclusive and M4 agonist ctr -87.
CCC(Sc1nc(N)cc(=O)[nH]1)C(=O)NC(C(=O)OC)c1ccccc1 (stereo not given) was read as M1 ag 3.2*, M1 antagonist 0.87, A340 absorber 1, WNV protease inh 0.87, BAP1 block inactive, Fluor 339 460 1.1, M1 ag confirm -11 and M4 agonist ctr -44.
`O=C(Nc1nc2c(cc3c4c(cccc42)CC3)s1)c1ccc(S(=O)(=O)N2CCc3ccccc32)cc1` gave BAP1 block inactive.
`COc1ccccc1NC(=O)CN1CCN(CC(=O)Nc2cc(NC(C)=O)ccc2OC)CC1` gave M1 ag 3.7*, M1 antagonist 0.068, A340 absorber 1, WNV protease inh 0.41, BAP1 block inactive, Fluor 339 460 1.1, M1 ag confirm inconclusive and M4 agonist ctr -31.
